For 7 targets, log2 fold change results are on record in the supplement of paper PMC10849652.

Common to all, as to test: log2 fold change, soluble protein after heating vs DMSO (PISA); higher = thermal stabilisation; K562 lysate, 10 uM; active = over 0.2 and 3.5 SD of the protein, either way, in both replicates (recomputed)
Compound in assay [1]: O=C(CCCCCCC(=O)Nc1ccccc1)NO [vorinostat]
Put shortly:
(§1)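 To prepare the extract, K562 pellets were dounce-homogenised in PBS pH 7.4 with 1 mM MgCl2, giving crude material at 1 mg/mL protein. This was treated with 10 μM compound for 30 min, then heated in aliquots for 3 min over 48°C-58°C before pooling and addition of NP-40 to 0.5% at 4°C. Centrifugation at 21,000xg for 90 min left soluble protein in the supernatant, which TMTpro 16plex LC-MS/MS quantified with equalised channel sums. Results are log-two fold changes in thermal stability compared with solvent controls, from duplicates.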

Compound in assay [2]: O=C(O)c1ccc2c(c1)nc(Nc1cccc(Cl)c1)c1ccncc12 [silmitasertib]
Put shortly: as §1

Compound in assay [3]: O=C1NC(=O)C(c2cnc3ccccn23)=C1c1cn2c3c(cc(F)cc13)CN(C(=O)N1CCCCC1)CC2
Put shortly: as §1

Compound in assay [4]: NCC(=O)Nc1ccc(-n2nc(C(F)(F)F)cc2-c2ccc3c(ccc4ccccc43)c2)cc1
Put shortly: as §1

Compound in assay [5]: c1cn2cc(-c3ccc4cn[nH]c4c3)nc(Nc3ccc(N4CCOCC4)cc3)c2n1 [entospletinib]
Put shortly: as §1

Targets with a hit are over-represented here; the source holds about 8,800 in all. About 0.5% of all pairs of compound and target were hits. A number with no mark means an inactive call.

Sequence of UniProt Q07954 (Q07954 whole entry, looked up): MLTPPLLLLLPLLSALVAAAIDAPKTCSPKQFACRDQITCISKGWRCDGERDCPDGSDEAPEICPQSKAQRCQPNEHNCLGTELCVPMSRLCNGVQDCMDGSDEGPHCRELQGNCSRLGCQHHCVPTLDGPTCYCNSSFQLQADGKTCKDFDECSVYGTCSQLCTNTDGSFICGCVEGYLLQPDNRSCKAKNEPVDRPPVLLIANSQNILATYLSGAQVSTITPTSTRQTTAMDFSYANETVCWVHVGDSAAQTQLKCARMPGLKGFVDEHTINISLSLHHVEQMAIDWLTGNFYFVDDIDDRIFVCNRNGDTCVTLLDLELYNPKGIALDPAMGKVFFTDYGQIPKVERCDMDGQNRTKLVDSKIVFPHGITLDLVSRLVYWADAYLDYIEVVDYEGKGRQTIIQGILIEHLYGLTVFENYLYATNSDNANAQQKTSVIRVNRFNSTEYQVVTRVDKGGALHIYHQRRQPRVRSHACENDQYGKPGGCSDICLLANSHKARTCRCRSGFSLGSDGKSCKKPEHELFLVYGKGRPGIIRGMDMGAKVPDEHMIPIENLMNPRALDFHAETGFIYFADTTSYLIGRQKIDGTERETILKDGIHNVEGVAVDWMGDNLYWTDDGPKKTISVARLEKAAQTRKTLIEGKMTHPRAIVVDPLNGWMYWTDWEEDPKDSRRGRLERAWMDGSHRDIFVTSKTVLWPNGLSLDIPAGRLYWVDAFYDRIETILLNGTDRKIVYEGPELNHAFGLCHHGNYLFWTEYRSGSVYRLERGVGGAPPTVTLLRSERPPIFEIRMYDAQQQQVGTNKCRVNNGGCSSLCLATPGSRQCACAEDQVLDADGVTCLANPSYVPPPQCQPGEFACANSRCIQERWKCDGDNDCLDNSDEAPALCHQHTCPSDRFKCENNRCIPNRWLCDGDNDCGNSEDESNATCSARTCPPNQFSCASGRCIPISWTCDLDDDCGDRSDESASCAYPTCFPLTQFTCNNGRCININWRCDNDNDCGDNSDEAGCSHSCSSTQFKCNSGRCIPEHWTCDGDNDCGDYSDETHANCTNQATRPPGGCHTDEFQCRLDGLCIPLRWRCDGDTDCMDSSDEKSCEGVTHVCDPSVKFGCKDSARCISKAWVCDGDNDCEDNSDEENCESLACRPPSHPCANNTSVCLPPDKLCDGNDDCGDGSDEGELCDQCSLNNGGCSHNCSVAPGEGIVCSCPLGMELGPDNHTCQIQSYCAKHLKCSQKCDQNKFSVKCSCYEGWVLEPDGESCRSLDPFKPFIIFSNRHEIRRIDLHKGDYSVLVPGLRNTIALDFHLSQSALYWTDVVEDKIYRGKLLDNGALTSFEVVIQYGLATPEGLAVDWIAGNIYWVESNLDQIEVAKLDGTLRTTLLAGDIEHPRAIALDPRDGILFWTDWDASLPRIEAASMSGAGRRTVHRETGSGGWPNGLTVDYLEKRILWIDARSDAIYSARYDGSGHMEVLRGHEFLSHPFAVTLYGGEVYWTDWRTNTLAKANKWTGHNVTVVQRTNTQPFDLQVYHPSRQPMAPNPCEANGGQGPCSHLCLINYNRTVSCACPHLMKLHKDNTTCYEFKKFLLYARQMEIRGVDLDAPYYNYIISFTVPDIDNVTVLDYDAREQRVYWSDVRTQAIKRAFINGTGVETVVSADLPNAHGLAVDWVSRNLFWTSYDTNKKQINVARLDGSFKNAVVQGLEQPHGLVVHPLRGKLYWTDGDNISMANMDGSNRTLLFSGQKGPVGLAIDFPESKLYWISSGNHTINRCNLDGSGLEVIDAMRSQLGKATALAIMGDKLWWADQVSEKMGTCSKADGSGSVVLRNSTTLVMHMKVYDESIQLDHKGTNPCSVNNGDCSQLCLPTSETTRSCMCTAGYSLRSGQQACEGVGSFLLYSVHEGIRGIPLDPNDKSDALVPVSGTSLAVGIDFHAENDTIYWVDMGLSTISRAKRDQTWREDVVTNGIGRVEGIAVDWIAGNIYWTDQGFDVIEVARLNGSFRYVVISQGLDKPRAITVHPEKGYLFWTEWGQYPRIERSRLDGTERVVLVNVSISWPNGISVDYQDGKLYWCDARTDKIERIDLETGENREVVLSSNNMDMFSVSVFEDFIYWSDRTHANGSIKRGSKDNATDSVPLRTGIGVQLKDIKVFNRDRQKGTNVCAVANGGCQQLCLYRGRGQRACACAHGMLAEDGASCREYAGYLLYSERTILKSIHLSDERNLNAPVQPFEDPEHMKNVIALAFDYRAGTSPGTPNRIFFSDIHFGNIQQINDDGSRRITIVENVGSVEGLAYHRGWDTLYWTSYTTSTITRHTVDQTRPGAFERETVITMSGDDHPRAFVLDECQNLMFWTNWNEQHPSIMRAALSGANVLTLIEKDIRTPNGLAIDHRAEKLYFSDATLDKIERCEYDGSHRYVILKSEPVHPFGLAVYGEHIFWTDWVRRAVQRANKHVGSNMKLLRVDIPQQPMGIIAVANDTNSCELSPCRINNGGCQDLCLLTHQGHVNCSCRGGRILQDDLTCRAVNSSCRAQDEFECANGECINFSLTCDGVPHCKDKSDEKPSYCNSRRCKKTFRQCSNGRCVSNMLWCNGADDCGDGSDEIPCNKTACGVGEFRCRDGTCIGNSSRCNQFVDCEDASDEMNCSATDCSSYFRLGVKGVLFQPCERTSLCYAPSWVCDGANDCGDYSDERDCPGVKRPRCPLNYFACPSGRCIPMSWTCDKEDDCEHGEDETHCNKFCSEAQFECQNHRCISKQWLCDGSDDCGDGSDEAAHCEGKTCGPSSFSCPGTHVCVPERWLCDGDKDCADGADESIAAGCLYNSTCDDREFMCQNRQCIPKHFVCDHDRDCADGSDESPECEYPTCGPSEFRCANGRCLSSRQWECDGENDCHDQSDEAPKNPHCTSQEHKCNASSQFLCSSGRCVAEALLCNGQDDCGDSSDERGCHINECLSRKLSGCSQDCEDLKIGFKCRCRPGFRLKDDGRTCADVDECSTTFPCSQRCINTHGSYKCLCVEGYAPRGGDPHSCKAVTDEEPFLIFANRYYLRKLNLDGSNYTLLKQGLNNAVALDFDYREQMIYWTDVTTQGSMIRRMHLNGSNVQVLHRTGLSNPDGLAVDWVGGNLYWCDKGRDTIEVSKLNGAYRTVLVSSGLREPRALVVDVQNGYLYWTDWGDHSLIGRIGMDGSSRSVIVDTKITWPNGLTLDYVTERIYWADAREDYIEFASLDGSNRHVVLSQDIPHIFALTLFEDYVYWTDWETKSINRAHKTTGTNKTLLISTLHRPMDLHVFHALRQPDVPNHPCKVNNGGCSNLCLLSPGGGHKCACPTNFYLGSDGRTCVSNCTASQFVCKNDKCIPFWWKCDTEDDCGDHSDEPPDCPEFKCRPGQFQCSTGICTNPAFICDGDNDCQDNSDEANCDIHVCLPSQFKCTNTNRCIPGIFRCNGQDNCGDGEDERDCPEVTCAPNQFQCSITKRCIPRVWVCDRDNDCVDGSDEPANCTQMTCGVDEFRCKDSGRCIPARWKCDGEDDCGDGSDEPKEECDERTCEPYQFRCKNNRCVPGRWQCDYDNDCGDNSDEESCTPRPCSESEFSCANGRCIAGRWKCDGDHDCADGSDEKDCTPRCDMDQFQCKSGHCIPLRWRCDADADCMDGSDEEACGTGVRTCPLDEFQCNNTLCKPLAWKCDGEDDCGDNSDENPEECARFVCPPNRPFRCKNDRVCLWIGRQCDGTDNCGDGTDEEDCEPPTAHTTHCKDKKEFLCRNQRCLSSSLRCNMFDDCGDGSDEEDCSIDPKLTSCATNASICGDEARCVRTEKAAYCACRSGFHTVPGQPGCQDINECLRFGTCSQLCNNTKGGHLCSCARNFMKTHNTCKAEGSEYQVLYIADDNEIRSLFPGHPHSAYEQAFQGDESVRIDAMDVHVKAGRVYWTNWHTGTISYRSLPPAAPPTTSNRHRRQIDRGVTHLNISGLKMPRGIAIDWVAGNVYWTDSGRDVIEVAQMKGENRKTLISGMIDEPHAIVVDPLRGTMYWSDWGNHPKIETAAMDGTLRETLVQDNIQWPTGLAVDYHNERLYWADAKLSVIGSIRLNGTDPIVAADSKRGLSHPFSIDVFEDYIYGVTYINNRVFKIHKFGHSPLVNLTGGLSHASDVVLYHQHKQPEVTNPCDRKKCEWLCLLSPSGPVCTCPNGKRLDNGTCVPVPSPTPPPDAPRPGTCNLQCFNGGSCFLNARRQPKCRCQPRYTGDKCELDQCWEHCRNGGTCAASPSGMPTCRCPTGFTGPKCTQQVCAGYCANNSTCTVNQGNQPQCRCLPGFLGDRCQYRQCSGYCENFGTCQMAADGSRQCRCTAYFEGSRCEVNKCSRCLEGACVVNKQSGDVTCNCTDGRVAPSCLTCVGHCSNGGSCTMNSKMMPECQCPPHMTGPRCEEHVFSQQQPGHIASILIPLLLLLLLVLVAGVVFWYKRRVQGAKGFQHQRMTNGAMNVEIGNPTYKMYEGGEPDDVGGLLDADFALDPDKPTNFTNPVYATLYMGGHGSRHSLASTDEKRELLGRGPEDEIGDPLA
Sequence of UniProt Q9NWR8 (Q9NWR8 whole entry, looked up): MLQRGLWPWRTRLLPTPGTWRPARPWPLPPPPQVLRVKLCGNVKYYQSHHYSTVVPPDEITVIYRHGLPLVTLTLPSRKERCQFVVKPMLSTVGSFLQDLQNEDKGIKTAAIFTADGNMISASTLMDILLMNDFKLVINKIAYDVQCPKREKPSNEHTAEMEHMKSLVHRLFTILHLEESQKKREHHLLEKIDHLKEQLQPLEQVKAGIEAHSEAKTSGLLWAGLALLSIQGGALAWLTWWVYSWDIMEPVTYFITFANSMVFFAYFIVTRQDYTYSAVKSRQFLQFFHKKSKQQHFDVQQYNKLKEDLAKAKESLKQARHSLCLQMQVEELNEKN

Consider MME (UniProt P08473), for which the log2 fold change in assay [1] was 0.096; in assay [2] it was -0.033; in assay [3], -0.038.

As for MAP4 isoform 5 (UniProt P27816), the log2 fold change in assay [4] was 0.001; in assay [1] it was 0.359; in assay [2] it was 0.074; in assay [3] it was 0.087; in assay [5], 0.063.

Take MDM1 (UniProt Q8TC05): the log2 fold change in assay [4] is 0.056; in assay [1] it was 0.085; in assay [2], 0.093; in assay [5], -0.119.

As to MCUB (UniProt Q9NWR8), the figures for the log2 fold change in assay [1], in assay [2] and in assay [3] were 0.129, 0.057 and 0.027, respectively.

As for LRP1 (UniProt Q07954), the log2 fold change in assay [4] was 0.233; in assay [3], 0.296; in assay [5], -0.032.

Take MAPKAP1 (UniProt Q9BPZ7): the log2 fold change was -0.111 in assay [1], 0.187 in assay [2], -0.018 in assay [3] and -0.157 in assay [5].

With MRPL22 (UniProt Q9NWU5), the figures for the log2 fold change in assay [1], in assay [2] and in assay [3] were -0.687 (active), 0.001 and -0.007, respectively.
